Source: PubChem
The list is not random: actives were taken first. Their share in the collection is about 1.1%.
OPRM1-OPRD1 inv – inverse agonists of human mu-delta opioid receptor heterodimerization; cell-based MOR-DOR heterodimer luminescence, inverse agonism; inhibition, % at 9.3 µM; actives 0.21% (n = 340,000); in the data active means inhibition above about 22%, passing the limit was not always enough
HTR5A ag – HTR5A agonism, opioid heterodimer counter-screen. P47898. HTR5A agonist assay, luminescence, cell-based. AID 504692. activation, % at 9.3 µM. actives 0.61% (n = 340,000); in the data active means activation mostly above about 9.5%, no sharp cut-off; inactive means mostly below about 7.6%
Target sequence (P47898 whole entry, looked up): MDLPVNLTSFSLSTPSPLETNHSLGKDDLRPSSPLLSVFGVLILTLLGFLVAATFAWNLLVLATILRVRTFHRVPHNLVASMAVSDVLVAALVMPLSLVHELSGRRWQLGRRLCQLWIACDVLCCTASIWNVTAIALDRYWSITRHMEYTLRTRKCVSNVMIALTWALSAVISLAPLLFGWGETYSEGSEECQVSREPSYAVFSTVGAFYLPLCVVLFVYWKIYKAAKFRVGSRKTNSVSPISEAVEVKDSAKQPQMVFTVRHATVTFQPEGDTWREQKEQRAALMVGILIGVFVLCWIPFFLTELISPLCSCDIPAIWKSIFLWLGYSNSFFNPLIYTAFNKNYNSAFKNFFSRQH
OPRM1-OPRD1 ag – OPRM1-OPRD1 heterodimerization agonism | P35372+P41143 | cells, luminescence | activation, % at 9.3 µM | actives 0.3% (n = 340,000)
HTR5A inv ctr – inverse agonist of human HTR5A in OPRM1-OPRD1 counter-screen. P47898. HTR5A cell line, luminescence, inverse agonism. inhibition, % at 9.3 µM. actives 0.083% (n = 340,000). AID 504634; in the data active means inhibition mostly above about 23%, no sharp cut-off; inactive means mostly below about 18%
MOR-DOR ag conf – OPRM1-OPRD1 heterodimer agonism, confirmation; shares compounds with OPRM1-OPRD1 ag; cells, MOR-DOR heterodimerization, luminescence complementation; activation, % at 9.3 µM; actives 45% (n = 830)
HTR5A ag counter – activates human HTR5A in OPRM1-OPRD1 agonist counter-screen | shares compounds with OPRM1-OPRD1 ag | HTR5A agonist counterscreen, cell luminescence | activation, % at 9.3 µM | actives 8% (n = 830); in the data active means activation above about 17%
Hits are given with their value; i = inactive; nt = no result given. Unless noted, no stated cut-off is given here; in the data, active means activation above about 18%; inactive means the rest.

SMILES	OPRM1-OPRD1 inv	HTR5A ag	OPRM1-OPRD1 ag	HTR5A inv ctr	MOR-DOR ag conf	HTR5A ag counter
CCOC(=O)C1(CCOc2ccccc2)CCN(Cc2ccc(NC(C)=O)cc2)CC1	i	i	91.8	i	i	i
Cc1ccc(-c2nn(-c3ccccc3)cc2CO)cc1	i	i	i	i	nt	nt
COc1ccc(C(CNC(=O)C2CC2)N(C)C)cc1 (centres undefined)	i	i	i	i	nt	nt
C/C(=N/NS(=O)(=O)c1ccc(C)c(C)c1)c1c[nH]c2ccccc12	i	i	i	i	nt	nt
Cc1ccc2nc(SC(C(=O)Nc3ccc(F)cc3)c3ccccc3)[nH]c2c1 (centres undefined)	i	i	23.5	i	454.0	i
Cc1cc2c(cc1C)CSC(c1c(O)ccc3ccccc13)SC2	i	i	31.0	i	18.7	i
COc1cc(CNC(C)c2ccccc2)cc(Br)c1OCc1ccc(F)cc1 (centres undefined)	i	i	20.9	i	i	i
CCOC(=O)C1(CCOc2ccccc2)CCN(Cc2cccc(-n3cccn3)c2)CC1	i	i	32.6	i	i	i
CN(C)CCCN(C(=O)c1ccc(S(=O)(=O)N(C)C2CCCCC2)cc1)c1nc2ccc(F)cc2s1	i	i	327	i	121	i
CCOc1ccc(C(=O)Nc2cccc(NC(=O)c3cccs3)c2)cc1[N+](=O)[O-]	i	i	i	i	nt	nt
CCN(CC)C(=O)Cn1cc(S(=O)(=O)CC(=O)Nc2ccccc2C)c2ccccc21	i	i	i	i	nt	nt
COc1cccc(NC(=O)CN(C)C(=O)/C=C/c2cn(-c3ccccc3)nc2-c2ccc(OC)c(OC)c2)c1	i	i	i	i	nt	nt
Cc1ccc(C2(O)CN(c3ccccc3C)C3=[N+]2CCS3)cc1 (centres undefined)	i	i	349.0	i	372.7	i
CC(C)NC(=O)c1ccc(-n2nc(C(F)(F)F)c3c2CCCC3)cc1	i	12.5	i	i	nt	nt
COc1ccc(C(C(=O)NC2CCCCC2)N(C(=O)c2ccco2)c2ccccc2C(C)=O)cc1 (centres undefined)	i	i	i	i	nt	nt
O=C(Nc1cccc(S(=O)(=O)N2CCCC2)c1)c1ccc(Cl)nc1	i	i	i	i	nt	nt
COc1ccc(S(=O)(=O)Cc2ccc(C(=O)N3CCOCC3)o2)cc1	i	i	i	i	nt	nt
Cc1ccc(NC(=O)c2cc(S(=O)(=O)N3CCCCC3)c[nH]2)cc1F	i	i	i	i	nt	nt
COc1ccccc1OCC(=O)Nc1cccc(-c2nnc(-c3ccco3)o2)c1	i	i	i	i	nt	nt
CC(=O)N1CCN(C(=O)COC(=O)/C=C/c2ccc(C(F)(F)F)cc2)CC1	i	14.0	i	i	nt	nt
COc1ccc(C(C)NC(=O)c2ccncc2)cc1OC (centres undefined)	i	i	i	i	nt	nt
Cc1cc(C)cc(CC(Cc2nc3ccccc3[nH]2)c2nc3ccccc3[nH]2)c1 (centres undefined)	i	i	66.1	i	i	i
CCn1c(/C=C/c2c(C)[nH]c3ccccc23)nc2ccccc2c1=O	i	i	27	i	i	i
OC(CN1CCN(C(c2ccccc2)c2ccccc2)CC1)c1ccccc1 (centres undefined)	i	i	19	i	33	i
COc1cc(C(=O)NCC(c2cccs2)N(C)C)cc(Cl)c1OC(C)C (centres undefined)	i	i	48	i	i	i
SMILES	OPRM1-OPRD1 inv	HTR5A ag	OPRM1-OPRD1 ag	HTR5A inv ctr	MOR-DOR ag conf	HTR5A ag counter
O=C(Nc1ccc(S(=O)(=O)Nc2ncccn2)cc1)C1CC(=O)N(c2ccc(Cl)cc2)C1 (centres undefined)	i	i	i	i	nt	nt
Cc1ccc(S(=O)(=O)N2CCOC2CNC(=O)C(=O)NCCc2ccc(S(N)(=O)=O)cc2)cc1 (centres undefined)	i	i	i	i	nt	nt
CC1=C(C(=O)Nc2nc3ccccc3s2)C(c2ccco2)C(C#N)=C(SCC(=O)NC2CCCCC2)N1 (centres undefined)	i	i	26	i	i	i
Cc1ccc(C)c(N2CCN(C(=S)Nc3ccc4nc(N5CCN(C)CC5)cc(C)c4c3)CC2)c1	i	i	18.3	i	21.6	i
CCc1cccc(CC)c1NC(=S)NCC(c1cccnc1)N(C)C (centres undefined)	i	i	150	i	i	i
COc1ccc2c(c1)c(N=NC(N)=S)c(O)n2CC(=O)c1ccccc1	i	i	19.0	i	i	i
Cc1ccc(NC(=O)c2cc(S(=O)(=O)N3CCCCC3)c[nH]2)cc1C	i	i	30	i	i	i
COc1ccc2nnc(-c3ccccc3)n2n1	i	i	i	i	nt	nt
COc1cccc(CNC(=O)c2ccncc2)c1	i	i	i	i	nt	nt
CCCNS(=O)(=O)c1ccc(OCC(=O)Nc2ccc3c(c2)OCCO3)cc1	i	i	i	i	nt	nt
CN(C)C(CNC(=S)Nc1cccc(Cl)c1)c1cccnc1 (centres undefined)	i	i	324.1	i	331.0	i
COCCn1c(SCC(=O)Nc2cc(C)on2)nc2ccccc2c1=O	i	i	i	i	nt	nt
NC(=O)c1cc([N+](=O)[O-])ccc1NCc1ccc(O)cc1	i	i	i	i	nt	nt
O=C(O)CC1Cc2ccccc2C1C(=O)O (centres undefined)	i	i	i	i	nt	nt
O=C1NC(=Nc2ccccc2)S/C1=C\c1ccccc1	i	i	24	i	i	i
COc1ccc(OC)c(/C=C/c2nc3ccccc3[nH]c2=O)c1	i	i	20.7	i	i	i
Nc1nc(SCc2ccccn2)c2ncn(C3OC(CO)C(O)C3O)c2n1 (centres undefined)	i	i	i	i	nt	nt
Cc1cc(/C=C2\SC(=Nc3ccccc3)NC2=O)c(C)n1-c1ccc(S(N)(=O)=O)cc1	i	i	120	i	140	i
C[C@H](CO)N1C[C@H](C)[C@@H](CN(C)C(=O)Nc2ccccc2)Oc2ccc(NC(=O)C3CCCCC3)cc2C1=O	i	i	i	i	nt	nt
COCCNC(=S)NNc1cccc(C(=O)O)c1	i	i	i	i	nt	nt
Cc1ccc(C(=O)Nc2ccccc2C(=O)N2CCCC(C)C2)cc1 (centres undefined)	i	i	i	i	nt	nt
Cc1ccc(C(=O)NCCNC(=O)c2cccnc2)cc1	i	i	i	i	nt	nt
O=c1cc[nH]c2c1ccc1cccnc12	i	i	i	i	nt	nt
COc1ccc(C(CNC(=O)Cc2ccc3ccccc3c2)N(C)C)cc1 (centres undefined)	i	i	36.7	i	i	i
C[C@H](CO)N1C[C@H](C)[C@@H](CN(C)S(C)(=O)=O)Oc2c(NC(=O)Nc3ccccc3)cccc2C1=O	i	i	i	i	nt	nt
CN1CCN(c2ccc(NC(=O)COc3cccc4ccccc34)cc2)CC1	i	i	25	i	i	39
CC(=O)Nc1ccc(NC(=O)C(=O)NCC(c2ccco2)N2CCc3ccccc3C2)cc1 (centres undefined)	i	i	21	i	22	i
Cc1cc(NC(=O)CSc2ccc(-c3nc4cc(C)c(C)cc4[nH]3)cn2)no1	i	i	20	i	i	i
O=C1NC(c2ccc(-c3ccccc3[N+](=O)[O-])o2)C(C(=O)c2ccccc2)C(O)(C(F)(F)F)N1 (centres undefined)	i	i	i	i	nt	nt
COCCN(CCOC)C(=O)CSc1ccc(S(=O)(=O)N2CCN(C)CC2)cn1	i	i	32	i	i	i
